Screening results deposited in PubChem BioAssay by several laboratories.
CRFBP-R2 block: antagonists of CRF-binding protein/CRF-R2 receptor complex | inhibition, % at 11.8 µM | AID 588475 | 350,000 tested, 0.59% active | HEK293 CRF-R2/CRF-BP, CRF-induced calcium fluorescence;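 active = inhibition of the ligand-induced calcium signal above about 50% at the single tested concentration, limit read from the data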
Myeloid diff 2: promotes myeloid progenitor differentiation; ER-HoxA9 myeloid progenitors, lysozyme-GFP differentiation, flow cytometry; calls only at 10 µM; 360,000 tested, 1% active; AID 624256;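 active = normalized GFP-positive differentiation at or above the plate's own cutoff, the solvent-only control mean plus 3 SD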;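 note: cells exposed to compound for four days before flow analysis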
Cardiac RTF inh: cardiac RTF calcium desensitization | inhibition, % at 7.15 µM | 340,000 tested, 0.12% active | IANBD-labeled cardiac RTF, Ca2+ fluorescence | P19429+P45379;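 active = inhibition above the mean inhibition of all tested compounds plus 3 SD, cut at about 17% in these data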;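 note: assay run at fixed EC70 calcium of 1.6 mM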
RTF Ca sens act: increases calcium sensitivity of human cardiac regulated thin filaments; P19429+P45379; IANBD-labeled TnC RTF fluorescence at EC20 calcium; 0% EC20 calcium, 100% full calcium; activation, % at 7.2 µM; 340,000 tested, 0.24% active;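 active = activation above the mean over all tested compounds plus 3 SD, cut at about 30% in these data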;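 note: rise in fluorescence read as greater calcium sensitivity of cardiac thin filaments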
CRFR2-BP ag: CRF-BP/CRF-R2 complex agonism | HEK293 CRF-R2/CRF-BP, calcium dye fluorescence (FLIPR); percent of saturating CRF peptide response | activation, % at 13.2 µM | 350,000 tested, 0.46% active | AID 588473;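 active = activation of at least 50%, plus an integration ratio under a set limit after plate pattern correction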;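 note: plate controls were neutral control wells without compound for no effect and CRF at EC100 for full effect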
Active calls of the source: *; i = inactive; ? = inconclusive; . = no result shown; + = active, no number. The list is not random: actives were taken first. Their share in the collection is about 2.2%.

SMILES	CRFBP-R2 block	Myeloid diff 2	Cardiac RTF inh	RTF Ca sens act	CRFR2-BP ag
CCN(CC)c1ccc2cc(NC(=O)CCC(=O)O)c(=O)oc2c1	-80	.	-65	70*	88*
CNc1ncnc2c1ncn2[C@H]1CN(Cc2cccnc2)C[C@@H](CO)O1	.	i	.	.	.
O=C(COC(=O)C1CCN(S(=O)(=O)c2ccc3c(c2)OCCO3)CC1)NC1CCS(=O)(=O)C1 (stereo not drawn)	115*	i	-7	4	1
CCCCN(C(=O)C1CCN(C(=O)c2ccccc2C)CC1)c1c(N)n(CCC)c(=O)[nH]c1=O	-5	i	6	-3	0
Cc1cc(N2CCCC2)c(F)cc1/C=C\[N+](=O)[O-]	-74	?	-11	8	120*
O=C(OCc1ccccc1)N1CCC2CC1c1c(Cl)cccc12 (stereo not drawn)	4	i	-8	-3	5
O=C(CCC(=O)N1CCOc2ccccc21)NC1CCCCCC1	74*	i	-5	2	0
COc1ccc(/C=C/C(=O)NC(=S)Nc2ccc(S(=O)(=O)Nc3cc(OC)ncn3)cc2)cc1	58*	i	.	.	-2
Cc1cccc(Cn2c(-c3ccc[nH]c3=O)nc3ccccc32)c1	4	i	6	-2	1
Cc1cccc(S(=O)(=O)C(C#N)c2nc3ccccc3nc2N2CCCC2)c1 (stereo not drawn)	-17	.	-13	6	64*
NC(N)=N/N=C/c1cccc([N+](=O)[O-])c1O	13	i	-1	-1	-2
CCOC(=O)N1c2ccccc2Sc2ccccc21	16	i	8	-9	-2
COc1cccc(CNC(=O)Cn2ncc3c(=O)oc4ccccc4c32)c1	10	i	3	7	-1
CCNC(=S)Nc1cc(OC)c(NC(=O)c2ccco2)cc1OC	73*	i	5	-2	-6
Cc1ccc(S(=O)(=O)n2nc(OC(=O)c3ccco3)cc2N)cc1	60*	i	-13	11	8
CCOC(=O)c1cccc(NS(=O)(=O)Cc2ccccc2)c1	149*	i	-5	8	-4
CN1C(c2ccc(F)cc2)=CS/C1=C(/C#N)c1nnc(N2CCOCC2)n1-c1ccccc1	95*	i	-2	0	-2
Cc1cccc(C(=O)Nc2sc(-c3ccccc3)cc2C(=O)O)c1	58*	i	-4	2	-5
Cc1ccc(-c2nnc(SCC(=O)N3CCN(c4ccccc4)CC3)o2)cc1	88*	i	-9	6	-1
CCN(C[C@H]1N[C@@](C)(C(=O)OC)[C@H]2C(=O)N(Cc3ccccc3)C(=O)[C@@H]12)C(=O)C1CCCCC1	-3	i	0	-4	1
Cc1ccccc1NS(=O)(=O)c1ccc(C)c(C(=O)N2CCOCC2)c1	54*	i	-3	-3	1
CC1CN(c2nc3ccccc3nc2SCC(=O)Nc2cccc(C(F)(F)F)c2)CC(C)O1 (stereo not drawn)	3	+	-1	-1	2
Fc1ccc(-c2cn3cc(C(F)(F)F)cc(Cl)c3n2)cc1	2	i	-2	5	3
Cc1cccc(-n2c(C)n[nH]c2=S)c1	4	i	-21	2	0
COc1c(Cl)ccc(Cl)c1C(=O)NC(=S)N1CCOCC1	-7	i	-5	0	0
SMILES	CRFBP-R2 block	Myeloid diff 2	Cardiac RTF inh	RTF Ca sens act	CRFR2-BP ag
NC(=O)C1CCN(c2nc(-c3ccc(F)cc3)cs2)CC1	1	+	-9	7	-1
CCOC(=O)C1CCCN(C(=O)COC(=O)c2cccs2)C1 (stereo not drawn)	95*	i	-12	0	-2
Cn1nc(-c2ccc(Cl)cc2)c2cc(C(=O)N3CCN(C(=O)c4ccco4)CC3)sc21	1	+	-1	-6	2
O=S1(=O)N=C(N(CCO)/N=C/C=C/c2ccccc2)c2ccccc21	-29	+	-2	5	-4
O=C1c2cccc(-c3ccc(C(F)(F)F)cc3)c2C2CC=CCN12 (stereo not drawn)	.	i	.	.	.
O=c1/c(=C\c2ccc(O)cc2)sc2n1C(c1ccccc1)C(c1ccccc1)=NN=2 (stereo not drawn)	-49	+	-11	12	20
CCc1cc(-c2cnnn2Cc2ccccc2)ccc1-c1cn(CC(C)C)nn1	27	i	.	.	6
